The source of these data is PMC5540273 (PLoS ONE, 2017).

What all share (settings): concentration: 1 μM, replicates: in singlicate, n = 1
In experiment [1] the test system is TSSK3.
Experiment [2] concerns TTK.
Experiment [3] deals with TXK.
In experiment [4] the test system is TYK2(JH1domain-catalytic).
In experiment [5] the test system is TYK2(JH2domain-pseudokinase).
For experiment [6], the system named is TYRO3.
For experiment [7], the system named is ULK1.
The subject of experiment [8] is ULK2.
For experiment [9], the system named is ULK3.
The test system of experiment [10] is T1, VEGFR2.
T1 construct: gene KDR

“And” between values parts separate entries of the source, which are not always exact repeats. Equal values may be shown once. Read-outs that look alike come from different tables or passages of the source.
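Further: KINOMEscan kinase panel screen.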

As for `CN(C1=C(c2ccccc2)C(=O)NC1=O)c1ccccc1` [SB-334860], the “%Inh” value stood at 15% in experiment [1]; 0% in experiment [2]; 83% in experiment [3]; 0% in experiment [4]; 0% in experiment [5]; 0% in experiment [6]. Moreover, the “%Inh” value in [7] amounted to 5%; in [8], 8%; in [9], 6%; in experiment [10], 12%.
In the case of `COc1ccc(Nc2nccc(N3CCC(NC(=O)Nc4cccc(C(C)=O)c4)C3)n2)cc1` (stereo not shown) [GSK1379731], the “%Inh” value in [1] worked out at 8%; in experiment [2], 15%; in experiment [3], 0%; in experiment [4], 35%; in [5], 16%; in [6] it was 6%. The “%Inh” value in [7] was 18%; in experiment [8] it was 0%; in experiment [9], 16%; in experiment [10], 0%.
With `N#Cc1c(N2CCOCC2)sc(-c2ccn[nH]2)c1-c1ccc(Cl)cc1`, the “%Inh” value was 0% in experiment [1]; 19% in experiment [2]; 0% in [3]; 14% in experiment [4]; 20% in [5]; 0% in experiment [6]. Moreover, the “%Inh” value in experiment [7] came to 8%; in experiment [8] it was 15%; in experiment [9] it was 20%; in experiment [10], 11%.
Take `Cc1c2ccc(N(C)c3ccnc(Nc4cccc(S(N)(=O)=O)c4)n3)cc2nn1Cc1ccccc1.Cl.Cl` [GW787226]: the “%Inh” value in experiment [1] was 0%; in experiment [2], 35%; in [3], 17%; in experiment [4], 16%; in experiment [5], 0%; in experiment [6] it was 0%. In addition, the “%Inh” value in [7] was 3%; in experiment [8], 0%; in [9], 6%; in [10], 99.2%.
With `N#Cc1ccc(-c2cc(-c3c[nH]nc3-c3ccccn3)ccn2)cc1` [GW693028], the “%Inh” value amounted to 8% in experiment [1]; 3% in [2]; 6% in [3]; 1% in [4]; 28% in [5]; 24% in [6]. The “%Inh” value was found to be 6% in experiment [7], 0% in experiment [8], 6% in experiment [9] and 0% in experiment [10].
With `NS(=O)(=O)c1cccc(-c2ccc3ncc(N4CCOCC4)nc3c2)c1` [GSK1535721], the “%Inh” value is 6% in experiment [1]; 6% in [2]; 0% in [3]; 0% in [4]; 31% in experiment [5]; 0% in experiment [6]. The “%Inh” value is reported as 0% in [7], 0% in experiment [8], 2% in [9] and 10% in [10].
Take `Cl.Cl.Cl.Fc1ccc(-c2ncn(C3CCNCC3)c2-c2ccnc(Nc3ccccc3)n2)cc1` [SB-238039]: the “%Inh” value in experiment [1] (1 µM) was 19% and 5%; in experiment [2] (1 µM), 15% and 3%; in [3] (1 µM) it was 3% and 0%; in [4] (1 µM), 35% and 0%; in [5] (1 µM) it was 18% and 0%; in experiment [6] (1 µM), 0% and 12%. Also, the “%Inh” value is 28% and 6% in [7] (1 µM); 21% and 29% in [8] (1 µM); 24% and 26% in [9] (1 µM); 0% and 9% in experiment [10] (1 µM).
`CCn1cnc2c(N)ncnc21` [GW345098]: the “%Inh” value in [1] was 6%; in experiment [2], 0%; in experiment [3] it was 8%; in experiment [4] it was 23%; in experiment [5], 0%; in [6], 32%. Also, the “%Inh” value in experiment [7] worked out at 0%; in [8], 21%; in [9], 0%; in experiment [10], 0%.
As for `Nc1nc(-c2ccc3c(N)n[nH]c3c2)cc(N2CCCC2)n1` [GSK2227430], the “%Inh” value in experiment [1] is recorded as 17%; in experiment [2] it was 11%; in [3], 0%; in [4], 0%; in experiment [5], 46%; in experiment [6], 0%. Besides, the “%Inh” value was found to be 0% in [7], 0% in [8], 2% in [9] and 0% in experiment [10].
In the case of `Cn1ccc2ncnc(Oc3ccc(NC(=O)Nc4ccncc4)c(Cl)c3)c21`, the “%Inh” value in experiment [1] stood at 0%; in [2], 0%; in experiment [3], 0%; in experiment [4], 3%; in experiment [5], 5%; in [6], 0%. In addition, the “%Inh” value amounted to 0% in [7], 10% in [8], 0% in [9] and 1% in experiment [10].
In the case of `CCc1nc(-c2cccc(C)c2)c(-c2ccnc(NCc3ccccc3)c2)s1`, the “%Inh” value in experiment [1] is given as 1%; in experiment [2] it was 12%; in [3], 0%; in experiment [4], 0%; in experiment [5], 0%; in experiment [6], 0%. Besides, the “%Inh” value came to 0% in experiment [7], 8% in experiment [8], 0% in [9] and 0% in [10].
Regarding `O=c1cc(N2CCOCC2)nc2n(Cc3cccc4ccccc34)ccn12` [GSK2333389], the “%Inh” value came out at 0% in experiment [1]; 10% in experiment [2]; 0% in experiment [3]; 24% in experiment [4]; 10% in experiment [5]; 0% in experiment [6]. Further, the “%Inh” value in experiment [7] was 14%; in experiment [8] it was 7%; in experiment [9], 7%; in experiment [10], 0%.
As to `[2H]C([2H])(c1cccc(C(F)(F)F)c1C)n1ccn2c(=O)nc(N3CCOCC3)cc12` [GSK2336394], the “%Inh” value in experiment [1] was determined as 14%; in experiment [2], 0%; in experiment [3] it was 0%; in experiment [4], 71%; in experiment [5] it was 13%; in [6], 0%. For the same compound, the “%Inh” value in experiment [7] turned out to be 0%; in experiment [8], 0%; in experiment [9], 8%; in experiment [10] it was 0%.
As to `CC(=O)Nc1ccc(COc2ccc(Nc3ccnc4cc(-c5ccccn5)ccc34)cc2)cc1.Cl` [GW440148], the “%Inh” value in experiment [1] is given as 12%; in experiment [2], 0%; in experiment [3], 3%; in [4], 20%; in [5] it was 5%; in [6], 0%. Also, the “%Inh” value in experiment [7] is 0%; in experiment [8], 0%; in [9] it was 3%; in [10], 99.6%.
Regarding `COc1cc2c(cc1OC[C@@H](O)CO)ncc1c3ccc(C#N)cc3[nH]c21`, the “%Inh” value in [1] was 0%; in experiment [2] it was 0%; in [3], 0%; in [4] it was 0%; in experiment [5], 22%; in experiment [6] it was 0%. Besides, the “%Inh” value is 71% in experiment [7], 99.2% in experiment [8], 50% in experiment [9] and 19% in experiment [10].
With `NCCNS(=O)(=O)c1ccc(-c2ccnc3[nH]ccc23)cc1` [GSK977617], the “%Inh” value was 34% and 22% in experiment [1] (1 µM); 36% and 30% in experiment [2] (1 µM); 10% and 0% in experiment [3] (1 µM); 84% and 79% in experiment [4] (1 µM); 38% and 30% in experiment [5] (1 µM); 0% in experiment [6]. In addition, the “%Inh” value was 93.8% and 83% in experiment [7] (1 µM); 39% and 33% in [8] (1 µM); 64% and 35% in [9] (1 µM); 7% and 24% in experiment [10] (1 µM).
